PubChem BioAssay
Active and inactive are the calls of the source. Unless noted, the rule behind the calls is not given here.

Tests used:
[1] = circadian clock period modulators, cell-based, LOPAC library, luminescence reporter (AID 2774); settings: circadian reporter cells, at 7 µM, actives lie on both sides;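 note: values are relative to mean of DMSO wells on each plate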
[2] = tested on: Hepatitis C virus NS3 helicase; experiment: HCV NS3 helicase inhibitors, primary screen, biochemical, fluorescence polarization, LOPAC1280 library (AID 687035; in the data active = inhibition above about 37%); settings: Purified HCV NS3 helicase, Cy5-dT15 ssDNA binding fluorescence polarization; stronger effect = higher value; concentration not given here
[3] = Cy5 fluorescence quenching or enhancement artefacts, artefact control for HCV NS3 helicase inhibitor project, biochemical, LOPAC1280 (AID 687037); settings: Cy5-DNA-NS3h complex fluorescence interference counterscreen
[4] = tested on: Aerobactin synthetase IucA (Klebsiella pneumoniae, hypervirulent); experiment: IucA enzyme inhibition, biochemical, LOPAC library, absorbance readout (AID 1346212); settings: IucA enzyme assay, absorbance (OD) readout; stronger effect = lower value;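 tested at 8 µM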;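 note: 100% = no compound wells and 0% = no enzyme wells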
[5] = sensitizers of A549 cells to miR-34 induction, primary screen, imaging, A549 dox-inducible miR-34, nuclei and caspase counts (AID 1347080;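 active = compounds whose cell count with miR-34 switched on is under 0.7 times the count with it off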); settings: A549 miR-34 inducible, Hoechst nuclei count, 48 h
[6] = phospholipid biosynthesis inhibitors in animal cells, primary screen, cell-based, LOPAC library, screen 4 (AID 1347384); settings: phospholipid biosynthesis inhibition screen, at 10 µM
[7] = viability rescue of complex I mutant cybrids, primary screen, cell-based, galactose medium, ATP luminescence (AID 1645843;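 active = z-score of at least 1.8 in each of two replicates, scored against plate mean and spread of sample wells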;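 note: positive z means more ATP and so rescue of galactose-driven cybrid death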); settings: complex I mutant cybrid cells, 72 h, stronger effect = higher value
[8] = measured here: relative caspase fold change +Dox/-Dox
[9] = measured here: total cells with miR-34 induction, stronger effect = lower value
[10] = measured here: total cells without miR-34 induction

| SMILES | period change [1] | inhibition [2] | fluorescence ratio (interference) [3] | remaining activity [4] | fold change ([5]; stronger effect = lower value) | fold change [5, 8] | cell count [5, 9] | cell count [5, 10] | outcome [6] | z-score [7] |
| --- | --- | --- | --- | --- | --- | --- | --- | --- | --- | --- |
| CNCCc1c[nH]c2ccc(O)cc12 | 0.02 h (inactive) | -6% (inactive) | 0.9 (inactive) | 121% (inactive) | 1.03 (inactive) | 1.46 | 10900 | 10600 | inactive | 0.2 (inactive) |
| CN1CCc2cccc(Cl)c2CC1 | 0.06 h (inactive) | -4% (inactive) | 1 (inactive) | 114% (inactive) | 1.03 (inactive) | 1.41 | 9920 | 9620 | inactive | 0.41 (inactive) |
| NNC(=O)c1ccc(O)cc1 | 0.115 h (inactive) | 1% (inactive) | 1.1 (inactive) | 109% (inactive) | 0.976 (inactive) | 1.57 | 9790 | 10000 | inactive | 0.275 (inactive) |
| CCS(=O)(=O)Nc1cccc(C(=C2CCCCC2)c2cnc[nH]2)c1 | 0.07 h (inactive) | 0% (inactive) | 1 (inactive) | 108% (inactive) | 1.11 (inactive) | 1.94 | 8610 | 7740 | inactive | -0.125 (inactive) |
| C[N+](C)(C)CCOC(=O)CBr | 0.015 h (inactive) | -2% (inactive) | 1 (inactive) | 126% (inactive) | 1.01 (inactive) | 2.27 | 10100 | 10100 | inactive | 0.69 (inactive) |
| C[N+](C)(C)CC#CCOC(=O)Nc1cccc(Cl)c1 | 0.045 h (inactive) | -2% (inactive) | 1 (inactive) | 123% (inactive) | 0.993 (inactive) | 1.89 | 10400 | 10500 | inactive | -0.395 (inactive) |
| CCCC[N+]1(C)C2CC(OC(=O)[C@H](CO)c3ccccc3)CC1C1OC12 (stereo not given in full) | -0.065 h (inactive) | -1% (inactive) | 1 (inactive) | 117% (inactive) | 0.937 (inactive) | 1.39 | 9870 | 10500 | inactive | 0.72 (inactive) |
| C[C@]12CCC3C(CC[C@H]4C[C@H](O)CC[C@]34C)C1CC[C@@H]2C(=O)CO (stereo not given in full) | 0.065 h (inactive) | -2% (inactive) | 1 (inactive) | 121% (inactive) | 1.06 (inactive) | 0.876 | 10400 | 9790 | inactive | -0.26 (inactive) |
| CCCN1CCc2cccc3c2[C@H]1Cc1ccc(O)c(O)c1-3 | 0.32 h (inactive) | -3% (inactive) | 1 (inactive) | 109% (inactive) | 1.06 (inactive) | 0.965 | 7250 | 6850 | inactive | -1.03 (inactive) |
| CN1CCc2cc(O)cc3c2[C@H]1Cc1ccc(O)c(O)c1-3 | 0.03 h (inactive) | -2% (inactive) | 1 (inactive) | 101% (inactive) | 1.01 (inactive) | 1.15 | 9530 | 9390 | inactive | -1.03 (inactive) |
| NCC(CP(=O)(O)O)c1ccc(Cl)cc1 (stereo not given) | 0.02 h (inactive) | -1% (inactive) | 1 (inactive) | 107% (inactive) | 1 (inactive) | 1.21 | 9470 | 9430 | inactive | 0.615 (inactive) |
| NCCCP(=O)(O)O | 0.005 h (inactive) | -1% (inactive) | 1 (inactive) | 111% (inactive) | 0.943 (inactive) | 2.14 | 9360 | 9930 | inactive | 0.285 (inactive) |
| Cn1cnc(CCN)c1 | -0.12 h (inactive) | -3% (inactive) | 1 (inactive) | 125% (inactive) | 1.08 (inactive) | 1.18 | 11400 | 10500 | inactive | 0.51 (inactive) |
| C[C@H](N)CN1CCc2ccc(Br)cc21 | 0.205 h (inactive) | -3% (inactive) | 1 (inactive) | 115% (inactive) | 1.19 (inactive) | 0.954 | 9010 | 7600 | inactive | -0.65 (inactive) |
| NC(N)=Nc1ccc2[nH]c3c(c2c1)C[C@@]1(O)[C@H]2Cc4ccc(O)c5c4[C@@]1(CCN2CC1CC1)[C@H]3O5 | -0.11 h (inactive) | -6% (inactive) | 0.9 (inactive) | 86.3% (inactive) | 1.08 (inactive) | 0.809 | 9750 | 9000 | inactive | -0.92 (inactive) |
| Cc1sc2ccccc2c1CC1=NCCN1 | 0.055 h (inactive) | -3% (inactive) | 0.9 (inactive) | 99.1% (inactive) | 1.03 (inactive) | 1.95 | 9870 | 9550 | inactive | -0.09 (inactive) |
| O=[N+]([O-])c1ccc2nc(N3CCNCC3)ccc2c1 | -0.09 h (inactive) | -1% (inactive) | 1 (inactive) | 117% (inactive) | 1.07 (inactive) | 1.56 | 8660 | 8090 | inactive | -1.12 (inactive) |
